# Experimental data reported in paper PMC7862700, “An all-to-all approach to the identification of sequence-specific readers for epigenetic DNA modifications on cytosine”.
# Columns and labels:
# Test in all cases: DAPPL (digital affinity profiling via proximity ligation, sequencing); 10 mM Tris-HCl pH 7.5, 50 mM NaCl, 1 mM DTT, 4% glycerol, room temperature, 30 min; GST-TFs on glutathione beads, 16-mer random dsDNA library, 0.1% formaldehyde crosslink after washing; high values mean tight binding
# [1] = target: T1, FEV (Homo sapiens, UniProt Q99581 1-238); conditions: protein: recombinant; tags: N-terminal GST; dsDNA, one strand shown
# T1 sequence: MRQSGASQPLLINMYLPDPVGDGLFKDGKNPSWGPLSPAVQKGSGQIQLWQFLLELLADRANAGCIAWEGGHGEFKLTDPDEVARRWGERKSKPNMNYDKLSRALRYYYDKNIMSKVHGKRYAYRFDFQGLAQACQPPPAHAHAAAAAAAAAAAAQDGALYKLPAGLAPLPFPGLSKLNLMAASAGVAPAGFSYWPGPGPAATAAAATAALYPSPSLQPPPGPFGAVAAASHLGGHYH
# Method in brief: (§1)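 Pools were built from human transcription factors expressed in yeast as GST fusions, captured on glutathione beads and DNA-barcoded, along with a tag-only sample. Incubation with 200 nmole of a 16-mer random double-stranded DNA library lasted 30 min at room temperature in Tris/NaCl/DTT/glycerol buffer, and was followed by washing, 0.1% formaldehyde crosslinking, proximity ligation, PCR amplification and Illumina NextSeq500 sequencing. Binding signal is the quotient of each hexamer's read frequency for a factor and its frequency for the tag-only sample.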
# [2] = target: ETV5 (Homo sapiens, UniProt P41161 1-510); conditions: protein: recombinant; tags: N-terminal GST; dsDNA, one strand shown
# Sequence of ETV5 (P41161 whole entry): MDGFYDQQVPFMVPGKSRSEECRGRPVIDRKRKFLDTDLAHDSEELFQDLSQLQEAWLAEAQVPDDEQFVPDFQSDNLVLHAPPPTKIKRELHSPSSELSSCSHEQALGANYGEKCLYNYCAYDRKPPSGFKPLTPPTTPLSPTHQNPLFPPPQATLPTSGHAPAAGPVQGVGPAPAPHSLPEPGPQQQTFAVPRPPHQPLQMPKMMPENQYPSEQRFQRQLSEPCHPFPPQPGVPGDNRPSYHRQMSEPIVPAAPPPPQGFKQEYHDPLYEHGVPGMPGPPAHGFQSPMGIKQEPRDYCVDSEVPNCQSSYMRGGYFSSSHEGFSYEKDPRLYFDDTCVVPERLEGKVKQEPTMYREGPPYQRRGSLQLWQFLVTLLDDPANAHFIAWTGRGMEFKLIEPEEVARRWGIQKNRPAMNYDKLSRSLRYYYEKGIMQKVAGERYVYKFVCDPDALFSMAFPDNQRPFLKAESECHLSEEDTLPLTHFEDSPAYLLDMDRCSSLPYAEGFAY
# Method in brief: as §1
# [3] = target: HSF1 (Homo sapiens, UniProt Q00613 1-529); conditions: protein: recombinant; tags: N-terminal GST; chain copies: 3; dsDNA, one strand shown
# Sequence of HSF1 (Q00613 whole entry): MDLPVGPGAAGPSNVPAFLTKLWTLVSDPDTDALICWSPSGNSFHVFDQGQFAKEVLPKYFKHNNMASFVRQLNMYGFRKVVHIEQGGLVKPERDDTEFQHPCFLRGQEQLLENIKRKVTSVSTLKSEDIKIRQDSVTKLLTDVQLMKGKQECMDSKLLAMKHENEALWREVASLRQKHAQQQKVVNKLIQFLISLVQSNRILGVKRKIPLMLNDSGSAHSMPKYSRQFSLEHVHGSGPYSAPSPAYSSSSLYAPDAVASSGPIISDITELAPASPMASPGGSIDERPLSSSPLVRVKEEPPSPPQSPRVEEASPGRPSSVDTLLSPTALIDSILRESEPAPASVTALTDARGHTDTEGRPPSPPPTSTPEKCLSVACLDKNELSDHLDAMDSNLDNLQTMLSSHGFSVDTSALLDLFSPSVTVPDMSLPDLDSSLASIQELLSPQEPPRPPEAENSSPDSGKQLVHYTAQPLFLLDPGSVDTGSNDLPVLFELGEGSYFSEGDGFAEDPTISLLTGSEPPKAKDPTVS
# Method in brief: as §1
# [4] = target: T2, SPIC (Homo sapiens, UniProt Q8N5J4 1-248); conditions: protein: recombinant; tags: N-terminal GST; dsDNA, one strand shown
# T2 sequence: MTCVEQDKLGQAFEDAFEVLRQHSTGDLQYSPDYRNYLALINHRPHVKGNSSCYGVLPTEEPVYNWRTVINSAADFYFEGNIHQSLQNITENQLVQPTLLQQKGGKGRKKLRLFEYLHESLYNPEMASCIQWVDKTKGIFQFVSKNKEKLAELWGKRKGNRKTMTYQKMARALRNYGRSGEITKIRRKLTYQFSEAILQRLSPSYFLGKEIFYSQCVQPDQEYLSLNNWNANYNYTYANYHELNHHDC
# Method in brief: as §1
# [5] = target: ELF4 (Homo sapiens, UniProt Q99607 1-663); conditions: protein: recombinant; tags: N-terminal GST; dsDNA, one strand shown
# Sequence of ELF4 (Q99607 whole entry): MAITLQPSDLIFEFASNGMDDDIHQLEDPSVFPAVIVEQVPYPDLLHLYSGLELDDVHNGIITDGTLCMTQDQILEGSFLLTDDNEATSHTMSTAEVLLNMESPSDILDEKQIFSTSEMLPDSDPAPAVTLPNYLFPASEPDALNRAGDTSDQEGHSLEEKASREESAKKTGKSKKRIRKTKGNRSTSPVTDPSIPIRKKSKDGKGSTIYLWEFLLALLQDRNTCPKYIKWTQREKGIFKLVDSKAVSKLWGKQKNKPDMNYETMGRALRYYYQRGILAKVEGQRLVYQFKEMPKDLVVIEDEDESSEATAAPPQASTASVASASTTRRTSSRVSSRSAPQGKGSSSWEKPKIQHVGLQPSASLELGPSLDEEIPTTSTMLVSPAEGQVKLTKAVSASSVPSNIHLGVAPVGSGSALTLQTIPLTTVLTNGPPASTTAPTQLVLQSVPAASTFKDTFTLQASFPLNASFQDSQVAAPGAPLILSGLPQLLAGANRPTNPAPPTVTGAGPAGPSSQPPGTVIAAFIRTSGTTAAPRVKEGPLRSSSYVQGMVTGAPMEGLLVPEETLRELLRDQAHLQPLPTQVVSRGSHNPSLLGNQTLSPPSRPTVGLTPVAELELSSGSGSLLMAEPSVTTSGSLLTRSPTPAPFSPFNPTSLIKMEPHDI
# Method in brief: as §1
# [6] = target: T3, ELK4 (Homo sapiens, UniProt P28324-2 1-405); conditions: protein: recombinant; tags: N-terminal GST; dsDNA, one strand shown
# T3 sequence: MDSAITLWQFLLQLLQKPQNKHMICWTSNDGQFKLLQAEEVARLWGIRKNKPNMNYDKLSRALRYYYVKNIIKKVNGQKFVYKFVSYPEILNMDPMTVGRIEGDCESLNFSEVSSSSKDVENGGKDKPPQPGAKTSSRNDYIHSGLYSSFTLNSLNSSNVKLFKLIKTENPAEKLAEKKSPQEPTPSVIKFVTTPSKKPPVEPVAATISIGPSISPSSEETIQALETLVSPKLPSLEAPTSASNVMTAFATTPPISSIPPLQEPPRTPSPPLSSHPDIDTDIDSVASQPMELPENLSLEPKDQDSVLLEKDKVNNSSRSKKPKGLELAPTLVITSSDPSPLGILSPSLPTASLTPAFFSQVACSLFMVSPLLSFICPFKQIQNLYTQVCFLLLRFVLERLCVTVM
# Method in brief: as §1
# [7] = target: T4, ETV2 (Homo sapiens, UniProt O00321 1-342); conditions: protein: recombinant; tags: N-terminal GST; dsDNA, one strand shown
# T4 sequence: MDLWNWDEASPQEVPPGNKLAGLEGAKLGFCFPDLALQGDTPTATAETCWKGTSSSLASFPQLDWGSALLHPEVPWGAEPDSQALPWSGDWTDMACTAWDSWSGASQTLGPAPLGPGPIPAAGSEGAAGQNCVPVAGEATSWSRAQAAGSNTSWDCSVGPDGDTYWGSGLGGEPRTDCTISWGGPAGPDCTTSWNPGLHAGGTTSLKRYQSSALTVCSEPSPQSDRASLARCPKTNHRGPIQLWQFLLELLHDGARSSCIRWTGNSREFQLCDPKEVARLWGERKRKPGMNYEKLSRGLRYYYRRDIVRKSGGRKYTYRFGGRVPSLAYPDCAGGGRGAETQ
# Method in brief: as §1
# [8] = target: T5, ELF3 (Homo sapiens, UniProt P78545 1-371); conditions: protein: recombinant; tags: N-terminal GST; dsDNA, one strand shown
# T5 sequence: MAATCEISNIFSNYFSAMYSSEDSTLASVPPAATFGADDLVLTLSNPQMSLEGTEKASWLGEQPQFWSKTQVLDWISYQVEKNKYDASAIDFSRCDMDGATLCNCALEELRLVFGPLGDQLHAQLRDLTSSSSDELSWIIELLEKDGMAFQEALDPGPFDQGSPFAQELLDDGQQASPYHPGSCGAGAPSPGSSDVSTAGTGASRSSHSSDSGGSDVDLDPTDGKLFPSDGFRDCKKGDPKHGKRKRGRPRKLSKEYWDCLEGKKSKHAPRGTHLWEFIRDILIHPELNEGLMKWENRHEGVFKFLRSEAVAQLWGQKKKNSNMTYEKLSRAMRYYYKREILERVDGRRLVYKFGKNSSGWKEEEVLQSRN
# Method in brief: as §1
# [9] = target: CRX (Homo sapiens, UniProt O43186 1-299); conditions: protein: recombinant; tags: N-terminal GST; dsDNA, one strand shown
# Sequence of CRX (O43186 whole entry): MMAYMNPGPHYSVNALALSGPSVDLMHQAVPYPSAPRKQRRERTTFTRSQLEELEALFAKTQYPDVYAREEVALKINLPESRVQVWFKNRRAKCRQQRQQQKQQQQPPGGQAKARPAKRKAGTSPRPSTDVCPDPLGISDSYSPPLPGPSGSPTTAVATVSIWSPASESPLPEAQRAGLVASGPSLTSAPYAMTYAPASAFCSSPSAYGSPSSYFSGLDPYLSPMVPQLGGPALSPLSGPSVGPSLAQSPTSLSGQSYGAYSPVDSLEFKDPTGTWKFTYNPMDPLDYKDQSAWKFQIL
# Method in brief: as §1
sequence,measurement,setting,value
TTAAAG,binding signal,[1],"1.17 fold enrichment (6-mer frequency, TF over GST control)"
same,binding signal,[2],"1.15 fold enrichment (6-mer frequency, TF over GST control)"
same,binding signal,[3],"1.85 fold enrichment (6-mer frequency, TF over GST control)"
same,binding signal,[4],"1.17 fold enrichment (6-mer frequency, TF over GST control)"
same,binding signal,[5],"1.15 fold enrichment (6-mer frequency, TF over GST control)"
same,binding signal,[6],"1.18 fold enrichment (6-mer frequency, TF over GST control)"
same,binding signal,[7],"1.12 fold enrichment (6-mer frequency, TF over GST control)"
same,binding signal,[8],"1.26 fold enrichment (6-mer frequency, TF over GST control)"
same,binding signal,[9],"2.66 fold enrichment (6-mer frequency, TF over GST control)"
